The text below walks through data of PubChem BioAssay (NCATS).

Test [1] addresses Cytochrome P450 2C19 (Homo sapiens) (UniProt P33261). The experiment in a line: qHTS for inhibitors of CYP2C19 against the NCATS DSHEA and TCM libraries (AID 1919974). Further: potency means the concentration at half of the fitted maximal effect. The procedure, abridged: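 Substances were tested against enzyme with a pro-luciferin substrate; minus-enzyme wells served as background. After NADPH-initiated oxidation (30-45 min, RT), light was generated with P450-Glo reagent.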
(In general: In qHTS, concentration-response curves come from the screen itself.)

Test [2] is described as follows: KB-3-1 P-gp reporter qHTS against the NCATS DSHEA and TCM libraries (AID 1919975). Further: 0% is about no effect. The essentials:
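Parental KB-3-1 cells, 500 cells/well, in DMEM with 10% FBS, exposed 72 h at 37 C to compounds in concentration-response. Viability read by CellTiter-Glo luminescence after 30 min at room temperature.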

Test [3] can be described thus: KB-8-5-11 P-gp reporter qHTS against the NCATS DSHEA and TCM libraries (AID 1919977). Further: 0% is about no effect. The essentials: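 P-gp-overexpressing KB-8-5-11 cells were screened in colchicine-free medium at 500 cells/well, as a titration series. Cells were exposed for 72 h at 37C. Viability was read by CellTiter-Glo luminescence after 30 min at room temperature.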
The nature of test [4]: qHTS Counterscreen for compound interference against the NCATS DSHEA and TCM libraries (AID 1919978).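 Further: compounds preincubated with 1 µM D-luciferin or buffer before detection reagent; % of control where 0% means no effect.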 Particulars: firefly luciferase detection reagent interference, luminescence. The procedure, abridged: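 Firefly luciferase detection reagent was added after compounds (19.5 nM–39.8 uM final) had been incubated 15 min at room temperature with 1 uM D-luciferin or with 100 mM phosphate buffer alone. Luminescence was read after 30 min at room temperature.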

Test [5] can be described thus: Dual reporter qHTS for agonist of Pregnane X Receptor (hPXR) against the NCATS DSHEA and TCM libraries: Fluorescence readout (AID 1920058). Further: 0% is about no effect. The procedure, abridged:
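Fluorescence read-out for cell viability: CellTiter-Fluor, 1 h at 37 °C, Ex/Em 405/540 nm. This followed ~24 h treatment of hPXR-Luc HepG2 cells with substances in agonist mode.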

The target in test [6] is Nuclear receptor subfamily 1 group I member 2 (Homo sapiens) (UniProt O75469). The experiment in a line: Dual reporter qHTS for agonist of Pregnane X Receptor (hPXR) against the NCATS DSHEA and TCM libraries: Luminescence readout (AID 1920059). Further: 0% is about no effect. The procedure, abridged: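 hPXR-LucHepG2 cells in phenol red-free DMEM with 5% charcoal-stripped FBS, 2000 cells/well, attached 5 h, then exposed 24 h at 37C to compounds; rifampicin as positive agonist control (2.8 nM–92 uM). Luciferase luminescence read.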

For test [7] the target is unchanged. The experiment in a line: Dual reporter qHTS for antagonist of Pregnane X Receptor (hPXR) against the NCATS DSHEA and TCM libraries: Luminescence Readout (AID 1920060).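 Further: HepG2 cells carrying hPXR luciferase reporter stimulated with rifampicin at 2 µM; 0% is about no effect.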 The essentials: (§1)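 In antagonist mode, 2 uM rifampicin was added to hPXR-Luc HepG2 cells alongside test substances, incubated 24 h at 37 C; luminescence gave reporter activity, and CellTiter-Fluor fluorescence (405/540 nm) gave viability.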

Test [8] in a line: Dual reporter qHTS for antagonist of Pregnane X Receptor (hPXR) against the NCATS DSHEA and TCM libraries: Fluorescence Readout (AID 1920061). Further: 0% is about no effect. The procedure, abridged: as §1
Test [9] can be described thus: qHTS profiling for inhibitors of Plasmodium falciparum proliferation (AID 504749).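 Further: 0% = DMSO vehicle and full inhibition = artemisinin control; nearly all actives have a fitted effect of over 60% in size.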 The settings on record: P. falciparum in erythrocytes, SYBR Green DNA, 72 h, at 28.7 µM (top of the series). The essentials:
(§2)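 Fluorescence of SYBR Green-bound parasite DNA, read at 485/535 nm, served as the growth measure. Infected erythrocytes were cultured with compound 72 h; artemisinin (0.29 uM) and DMSO wells defined the normalization range.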

A further test relates to 3D7. Described as above. The settings on record: P. falciparum in erythrocytes, SYBR Green DNA, 72 h; series mostly up to 28.7 µM. The procedure, abridged: as §2
For the next test, the system named is 7G8. The description is as above. The settings on record: P. falciparum in erythrocytes, SYBR Green DNA, 72 h; series mostly up to 28.7 µM. The essentials: as §2
The subject of the next test is AA1029. The test is described as above. Particulars: P. falciparum in erythrocytes, SYBR Green DNA, 72 h; series mostly up to 28.7 µM. The procedure, abridged: as §2
A further test relates to AS120. Described as above. Particulars: P. falciparum in erythrocytes, SYBR Green DNA, 72 h; series mostly up to 28.7 µM. The essentials:
as §2

A further test concerns ATS189. The description is as above. The settings on record: P. falciparum in erythrocytes, SYBR Green DNA, 72 h; series mostly up to 28.7 µM. The essentials:
as §2

Another test concerns ATS95. The test is described as above. The settings on record: P. falciparum in erythrocytes, SYBR Green DNA, 72 h; series mostly up to 28.7 µM. The procedure, abridged:
as §2

The next test relates to C2A. Described as above. Particulars: P. falciparum in erythrocytes, SYBR Green DNA, 72 h; series mostly up to 28.7 µM. The essentials:
as §2

In a further test the test system is CP185. The test is described as above. The settings on record: P. falciparum in erythrocytes, SYBR Green DNA, 72 h; series mostly up to 28.7 µM. The procedure, abridged: as §2
Another test has as its system CP191. Described as above. The settings on record: P. falciparum in erythrocytes, SYBR Green DNA, 72 h; series mostly up to 28.7 µM. The procedure, abridged: as §2
Test [10] in a line: qHTS drug screen for cell cycle checkpoint inhibitors in PARPi-resistant BRCA-mutant ovarian cancer cell lines. (AID 1963452; calls by dose curve). Particulars: PEO1/OlaR viability, CellTiter-Glo luminescence, 96 h, stronger effect = lower value. The essentials:
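PEO1, PEO4 and PEO1/OlaR ovarian cancer cells, 600 per well, exposed 96 h at 37C to a dilution series. Viability read by CellTiter-Glo luminescence, normalized to DMSO and empty wells; activity summarized as Z-AUC.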

Results filed as inconclusive are left out. The source made the active and inactive calls. Unless noted, the call rests on the fitted dose curve; in most records, active means well fitted curve in the direction sought with a large enough effect; inconclusive means small, poorly fitted or top-dose-only effect, or another doubt; inactive means no such curve, though single readings can be large; an effect the other way counts as inactive or inconclusive.

Sequence of Nuclear receptor subfamily 1 group I member 2 (Homo sapiens) (O75469 whole entry, looked up): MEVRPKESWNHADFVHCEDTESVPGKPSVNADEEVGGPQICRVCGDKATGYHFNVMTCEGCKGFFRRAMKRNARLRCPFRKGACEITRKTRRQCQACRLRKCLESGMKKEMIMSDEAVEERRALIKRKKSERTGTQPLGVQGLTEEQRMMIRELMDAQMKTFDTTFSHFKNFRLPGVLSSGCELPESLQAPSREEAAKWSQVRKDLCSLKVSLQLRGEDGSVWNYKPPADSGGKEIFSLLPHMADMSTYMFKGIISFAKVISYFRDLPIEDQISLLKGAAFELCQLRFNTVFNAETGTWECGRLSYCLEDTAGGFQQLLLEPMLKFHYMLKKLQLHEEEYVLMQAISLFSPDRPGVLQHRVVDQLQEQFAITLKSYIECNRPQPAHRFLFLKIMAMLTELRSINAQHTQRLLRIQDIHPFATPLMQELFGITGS
Sequence of Cytochrome P450 2C19 (Homo sapiens) (P33261 whole entry, looked up): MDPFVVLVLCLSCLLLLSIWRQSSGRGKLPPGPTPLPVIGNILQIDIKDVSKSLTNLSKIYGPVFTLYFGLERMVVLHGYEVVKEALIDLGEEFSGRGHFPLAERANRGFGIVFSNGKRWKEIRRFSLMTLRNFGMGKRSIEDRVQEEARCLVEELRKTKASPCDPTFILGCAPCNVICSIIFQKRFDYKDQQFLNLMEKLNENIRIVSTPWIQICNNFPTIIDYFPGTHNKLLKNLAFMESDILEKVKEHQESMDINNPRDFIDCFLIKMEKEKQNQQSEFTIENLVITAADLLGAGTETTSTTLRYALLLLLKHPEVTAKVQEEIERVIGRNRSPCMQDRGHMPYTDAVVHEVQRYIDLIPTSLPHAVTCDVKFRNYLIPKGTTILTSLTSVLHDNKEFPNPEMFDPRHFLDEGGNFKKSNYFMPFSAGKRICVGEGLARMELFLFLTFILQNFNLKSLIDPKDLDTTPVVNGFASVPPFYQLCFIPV

Regarding `COC1=CC(=O)O[C@@H](/C=C/c2ccccc2)C1`, in test [1], the Potency is 14.1 µM (active). For the same molecule, the call in [2], in test [3], in test [5], in [6], in test [7] and in test [8] was inactive. The max response in test [4] was -0.203% (inactive).

Regarding `C[N+]1(C)CCCCC1COC(=O)C(O)(c1ccccc1)c1ccccc1` (centres undefined), the activity, negative = inhibition in test [9] (parasite line A) is -21.5% (inactive); in test [9] (parasite line B), -9.17% (inactive). For the same molecule, the Potency result with 3D7, in the test with 7G8, in the test on AA1029, in the test with AS120, with ATS189 and with ATS95 was “inactive” in each case. Also, the Potency entry with C2A, with CP185 and in the test with CP191 was “inactive” each time.

For `O=C(CCl)c1ccc(Oc2ccc(C(=O)CCl)cc2)cc1`, the results for the activity, negative = inhibition in test [9] (parasite line A) and in test [9] (parasite line B) were 5.66% (inactive) and 2.87% (inactive), respectively. For the same molecule, the Potency entry in the test with 3D7, in the test on 7G8, in the test with AA1029, in the test on AS120, with ATS189 and in the test on ATS95 was “inactive” throughout. Moreover, the Potency entry with C2A, in the test with CP185 and with CP191 was “inactive” in each case.

In the case of `C/C(O)=C(\C#N)C(=O)Nc1cc(Br)ccc1Br`, the Z-AUC is -0.13 (inactive) in test [10], 0.336 in test [10] (measured here: PEO1 parental Z-AUC) and 0.627 in test [10] (measured here: PEO4 Z-AUC).

Consider `N#CC1(N2CCCCC2)CCCCC1`, for which the activity, negative = inhibition was 7.09% (inactive) in test [9] (parasite line A) and 1.5% (inactive) in test [9] (parasite line B). Also, the Potency entry with 3D7, in the test with 7G8, in the test on AA1029, in the test with AS120, with ATS189 and with ATS95 was “inactive” each time. Besides, the Potency entry in the test on C2A, in the test on CP185 and in the test with CP191 was “inactive” in each case.

In the case of `O=C1CCCCC1CN1CCCCC1` (centres undefined), the activity, negative = inhibition in test [9] (parasite line A) was 6.14% (inactive); in [9] (parasite line B) it was 5.73% (inactive). For the same molecule, the Potency result with 3D7, with 7G8, in the test with AA1029, in the test with AS120, in the test with ATS189 and in the test on ATS95 was “inactive” in each case. For the same molecule, the Potency entry with C2A, in the test with CP185 and in the test on CP191 was “inactive” each time.

In the case of `O=[N+]([O-])C(Br)(CO)CO`, the activity, negative = inhibition in test [9] (parasite line A) is 4.06% (inactive); in test [9] (parasite line B), -7.41% (inactive). Moreover, the Potency entry in the test on 3D7, in the test on 7G8, with AA1029, with AS120, with ATS189 and in the test with ATS95 was “inactive” throughout. Besides, the Potency result in the test with C2A, in the test on CP185 and with CP191 was “inactive” in each case.

`ClC(Cl)(Cl)Cl`: the activity, negative = inhibition in [9] (parasite line A) is 12.6% (inactive); in test [9] (parasite line B) it was 5.77% (inactive). For the same molecule, the Potency result in the test on 3D7, with 7G8, in the test with AA1029, in the test with AS120, in the test on ATS189 and in the test on ATS95 was “inactive” in each case. In addition, the Potency entry in the test with C2A, in the test with CP185 and in the test on CP191 was “inactive” in each case.

For the molecule `CCCCNCC(O)c1ccc(O)cc1` (centres undefined), the activity, negative = inhibition in test [9] (parasite line A) was -2.61% (inactive); in test [9] (parasite line B), -2.79% (inactive). Also, the Potency result with 3D7, in the test with 7G8, with AA1029, in the test with AS120, in the test with ATS189 and in the test with ATS95 was “inactive” each time. Moreover, the Potency result in the test with C2A, in the test on CP185 and with CP191 was “inactive” throughout.

For `CCC1(CC)C(=O)NC(=O)N(C)C1=O`, the activity, negative = inhibition was 7.69% (inactive) in [9] (parasite line A) and -5% (inactive) in [9] (parasite line B). For the same molecule, the Potency result with 3D7, with 7G8, in the test on AA1029, in the test with AS120, in the test on ATS189 and in the test with ATS95 was “inactive” each time. For the same molecule, the Potency entry in the test with C2A, in the test on CP185 and in the test with CP191 was “inactive” throughout.
